# D1 antagonist: human D1 dopamine receptor antagonism; HEK293 TREx D1 cells, calcium flux, dopamine EC80; stronger effect = lower value; activity change, negative = inhibition, % at 10 µM; hit rate 3.2% among 360,000; P21728; AID 504652; in the data active = activity change below about -30%; note: % is set by controls: 0 for no effect and ±100 for the full control effect
# Target sequence (P21728 whole entry, looked up): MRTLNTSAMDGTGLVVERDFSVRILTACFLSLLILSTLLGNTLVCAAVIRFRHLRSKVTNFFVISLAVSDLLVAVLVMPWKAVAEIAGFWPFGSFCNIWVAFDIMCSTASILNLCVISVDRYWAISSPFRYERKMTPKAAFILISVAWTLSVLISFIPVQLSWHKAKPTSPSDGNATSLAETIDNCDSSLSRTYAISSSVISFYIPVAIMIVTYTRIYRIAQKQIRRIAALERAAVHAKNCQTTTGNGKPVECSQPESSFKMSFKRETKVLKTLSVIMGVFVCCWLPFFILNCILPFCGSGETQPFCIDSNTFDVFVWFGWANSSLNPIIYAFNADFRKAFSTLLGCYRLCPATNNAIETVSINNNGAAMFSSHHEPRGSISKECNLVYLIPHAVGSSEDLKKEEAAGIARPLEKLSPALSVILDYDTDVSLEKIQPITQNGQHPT
#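 Cells carrying a force-coupled, tetracycline-inducible human D1 receptor report calcium flux. Each well gets a 10 s baseline, compound with 180 s monitoring, then an EC80 dopamine stimulus with a second 180 s kinetic read.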
# D3 antag: blocks the human D3 dopamine receptor. max response, negative = inhibition, %. D3R cells, DiscoveRx beta-arrestin luminescence, antagonist mode; stronger effect = lower value. P35462. hit rate 2.5% among 360,000; in the data active = max response below about -50%; inconclusive = no clear call, values can overlap the other calls; note: % is set by controls: 0 for no effect and ±100 for the full control effect
#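 Cells expressing the human receptor were seeded at 1500 cells/well, incubated overnight at 37 degrees C in 5% CO2, then exposed to library compounds with dopamine controls for 90 minutes at 37 degrees C before luminescent detection.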
# D1 agonist: agonists of human D1 dopamine receptor; P21728; HEK293 T-REx D1 cells, calcium flux, agonist mode; activation, % at 2 µM; hit rate 1% among 360,000; AID 504660; in the data active = activation above about 30%; note: 0% is about no effect
#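 Tetracycline-induced HEK293 TREx D1 cells, force-coupled to calcium signalling, were dye-loaded with a no-wash calcium kit. Compound was pin-added after a 10 s baseline. Fluorescence was read kinetically at 1 cycle/s for 180 s, with calcium rises flagged as agonism.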
# D1 potentiator: enhances dopamine response at the human D1 receptor | P21728 | HEK293 TREx D1 cells, calcium flux, dopamine EC20 potentiation | potentiation, % at 10 µM | hit rate 0.036% among 360,000; in the data active = potentiation above about 30%; note: 0% is about no effect
# D3 ag: agonists of human D3 dopamine receptor; P35462; D3R DiscoveRx beta-arrestin cells, luminescence, 90 min; max activation, %; hit rate 0.58% among 410,000; AID 652048; in the data active = max activation above about 30%; note: 0% is about no effect
#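 Agonist mode: compounds and dopamine controls were applied to plated cells for 90 min at 37 degrees C after an overnight attachment at 1500 cells/well. Luminescent read-out followed 30 - 60 minutes at room temperature with DiscoveRx detection reagent.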
# Active calls of the source: *; ? = inconclusive; · = not tested or not shown. An excerpt weighted towards active compounds, which were near 6.1% of everything screened.
SMILES,D1 antagonist,D3 antag,D1 agonist,D1 potentiator,D3 ag
CC(C)n1cc(CN2CCC(C(=O)Nc3cccc(-c4cccc(Cl)c4)c3)CC2)cn1,-21,-23,41*,-4,-9
C/C(CC(=O)Nc1cc(Cl)ccc1Cl)=N\NC(=O)c1ccccc1Br,8,-12,2,5,-4
COC(=O)c1ccc(N2C(=O)Cc3cc(OC)c(OC)cc3C2c2ccc(F)cc2)cc1 (centres undefined),-10,·,0,-1,-1
Cc1cccc(N2CCN(C(=O)c3cccc(N4C(=O)C5C6C=CC(C6)C5C4=O)c3)CC2C)c1 (centres undefined),-35*,22,12,-11,5
CCCCCSc1nncc(=O)[nH]1,12,24,2,-4,-5
O=C(Nc1cccc(Cl)c1)Nc1ccccc1C(=O)O,1,-3,2,3,6
CC(CCc1ccccc1)NS(=O)(=O)c1ccc(Cl)c(C(=O)O)c1 (centres undefined),9,-8,2,4,-8
Cn1nc([N+](=O)[O-])nc1Sc1nnnn1-c1ccc(C(=O)O)cc1,1,0,6,-2,1
CCCCCC(=O)Nc1ccc(N2CCN(CC)CC2)c(Cl)c1,-52*,?,3,-12,-31
CC(C)CCNC(=O)Cn1c2c(c(-c3ccccc3Cl)cc1=O)CCC2,6,-13,7,3,-3
Cc1ccc(NC(=O)Cc2nn(C)c(=O)c3ccccc23)cc1F,-66*,14,17,-6,5
COc1ccccc1-n1c(SCC(=O)NCC2CCCO2)nc2c([nH]c3ccccc32)c1=O (centres undefined),15,-57*,-1,-4,-19
CC1CNc2c(cccc2S(=O)(=O)N[C@@H](CCCN=C(N)N)C(=O)N2CC[C@@H](C)C[C@@H]2C(=O)O)C1 (some centres undefined),0,·,1,-2,·
Cc1nnc2c3ccccc3c(-c3ccc(O)cc3)nn12,-7,16,6,-3,-2
COc1cc(OC)cc(C(=O)NNC(=O)CNC(=O)c2cccs2)c1,0,5,2,-3,-1
CC(C)C(NC(=O)c1ccc(F)cc1)C(=O)N1CCC1 (centres undefined),-37*,-8,0,-7,4
COc1ccc(S(=O)(=O)NNC(=O)c2ccccc2-n2cccc2)cc1,-61*,-3,1,-5,3
CC1CCN(S(=O)(=O)c2ccc3c(c2)c(=O)c(C(=O)NCCc2ccccc2)cn3C)CC1,23,·,1,1,1
CC(=O)c1ccc(OCC(O)CN2CCN(CCN3C(=O)c4cccc5cccc(c45)C3=O)CC2)cc1 (centres undefined),-1,12,1,-3,1
CCOC(=O)c1ccc(-c2ccc(/C=N/NC(=O)CN(c3ccccc3Cl)S(C)(=O)=O)o2)cc1,6,53,6,1,44*
CCOc1ccc(-c2cc(C(=O)Oc3ccc(C#N)cc3)no2)cc1,14,·,3,0,-41
CCc1ccc(CNC(=O)c2ccc(Cn3c(=O)c4cccn4c4cccnc43)cc2)cc1,-6,·,1,-1,-2
O=C(C1CCC1)N1CCN(c2ccc(C(F)(F)F)cc2[N+](=O)[O-])CC1,-40*,7,10,-8,-4
Cc1cc(N2CCCCC2)nc2ccc(NC(=O)CCC(=O)N3CCN(c4ccccc4)CC3)cc12,5,·,-1,0,6
COc1ccc(CNc2nc(NCc3ccc(OC)cc3)c3[nH]cnc3n2)cc1,6,73,6,1,56*
O=C(NC(NC(=S)Nc1ccccc1Cl)C(Cl)(Cl)Cl)c1cccc(Cl)c1 (centres undefined),-13,?,10,-11,-4
COc1cccc(/C=N/n2c(N)nc3ccccc32)c1OC,-5,38,2,-9,30*
CCOC(=O)c1c(-c2cc(OC)c(OC)c(OC)c2)csc1N,·,0,·,·,-8
CCCCn1c2nc3ccccc3nc2c2c(=O)n(CCC(C)C)cnc21,-42*,4,3,-3,2
Cc1cc(C)c2sc(NC(=O)C3=COCCO3)nc2c1,-34*,10,0,13,8

# Assay outcomes deposited in PubChem BioAssay by National Center for Advancing Translational Sciences (NCATS).
